Consider 32 molecules from ChEMBL document CHEMBL3433997, “St. Jude Leishmania screening dataset” (2016).

Format in all cases: functional
Experiment [1] concerns the target Solute carrier family 2, facilitated glucose transporter member 1 (Homo sapiens) (UniProt P11166). Description: ST_JUDE_LEISH: Cytotoxicity at 2uM final concentration against transgenic Leishmania Mexicana promastigotes LmGLUT1 that are glucose transport deficient and complemented with the human glucose transporter GLUT1. Activity is measured by DNA content using SYBR green in vitro.

The target of experiment [2] is Hexose transporter 1 (Plasmodium falciparum) (UniProt O97467). Description: ST_JUDE_LEISH: Cytotoxicity at 2uM final concentration against transgenic Leishmania Mexicana promastigotes LmPfHT that are glucose transport deficient and complemented with the Plasmodium falciparum hexose transporter. Activity is measured by DNA content using SYBR green in vitro.
Experiment [3] deals with Glucose transporter (Leishmania mexicana) (UniProt O61059). Description: ST_JUDE_LEISH: Cytotoxicity at 2uM final concentration against transgenic Leishmania Mexicana promastigotes LmGT2 that are glucose transport deficient and complemented with the L. Mexicana glucose transporter 2. Activity is measured by DNA content using SYBR green in vitro.

Sequence of Solute carrier family 2, facilitated glucose transporter member 1 (Homo sapiens) (P11166 whole entry): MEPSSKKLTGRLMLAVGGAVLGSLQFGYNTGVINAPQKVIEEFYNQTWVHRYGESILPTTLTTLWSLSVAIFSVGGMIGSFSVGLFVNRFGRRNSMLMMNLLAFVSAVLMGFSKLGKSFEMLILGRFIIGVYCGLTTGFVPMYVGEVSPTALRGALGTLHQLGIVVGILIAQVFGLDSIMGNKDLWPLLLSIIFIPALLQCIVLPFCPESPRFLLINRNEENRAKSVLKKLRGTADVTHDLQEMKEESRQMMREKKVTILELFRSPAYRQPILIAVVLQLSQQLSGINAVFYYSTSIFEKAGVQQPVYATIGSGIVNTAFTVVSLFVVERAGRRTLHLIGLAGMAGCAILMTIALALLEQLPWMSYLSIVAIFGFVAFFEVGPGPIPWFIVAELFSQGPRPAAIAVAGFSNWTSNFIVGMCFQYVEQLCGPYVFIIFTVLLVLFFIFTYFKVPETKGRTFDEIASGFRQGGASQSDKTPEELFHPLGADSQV

By inhibition is commonly meant the change of the read-out against control, counted positive when it falls. For the molecule `Cc1cc2ccc(/C=C/C(=O)NC3CCC(CCN4CCc5ccc(C#N)cc5CC4)CC3)cc2[nH]1` (stereo unspecified), the figures for the inhibition in experiment [1], in experiment [2] and in experiment [3] were 4.47%, 5.55% and 2.92%, respectively.
Taken in the same sequence, the figures for `COc1cccc(-c2cc(-c3ccc(NC(=O)c4ccccc4)cc3)c3c(N)ncnc3n2)c1` were -0.77%, 0.31% and -2.31%.
Taken in the same sequence, the figures for `CC(=O)C=C1CC(=O)N(C[C@@H](O)[C@H]2O[C@@H]3OC(C)(C)O[C@@H]3[C@H]2O)c2ccccc2N1` were 2.82%, 3.82% and 2.35%.
With `Cn1nc(C(F)(F)F)c(-c2ccc(F)cc2)c1NC(=O)Nc1ccc(F)cc1F`, the results for the inhibition in experiment [1], in experiment [2] and in experiment [3] were 2.96%, 2.65% and 2.29%, respectively.
The corresponding values for `CC(C)CCNC(=N)Nc1ccc(OCCCOc2ccc(NC(=N)NCCC(C)C)cc2)cc1` are 0.62%, -1.4% and -0.91%.
The corresponding values for `COc1ccccc1CCNc1nc(C)cc(N[C@@H](CC(C)C)C(=O)NCc2cccs2)n1` are 6.71%, 5.41% and 4.04%.
With `CS(=O)(=O)CCNCc1ccc(-c2ccc3c(Nc4ccc(Oc5ccccn5)cc4)ccnc3c2)o1`, the inhibition in experiment [1] was 1.24%; in experiment [2] it was -0.28%; in experiment [3], 2.55%.
Taken in the same sequence, the figures for `CCCCCn1c(Sc2ccc(C#N)c([N+](=O)[O-])c2)nnc1-c1cc(OC)cc(OC)c1` were 13%, 10.4% and 9.25%.
Taken in the same sequence, the figures for `Nc1nc(N)c2c(Cc3ccc(Br)cc3)cccc2n1` were 2.61%, 4.39% and 3.75%.
The corresponding values for `CNc1ccc(CNCc2cccc(-c3ccc(-c4nc5cccc(C)c5[nH]4)cc3)c2)cc1` are 7.63%, 5.63% and 0.87%.
For `CC(C)NCc1ccc(-c2ccc(CN3CCCC(c4ccccc4)C3)cc2)c(C(=O)NC2Cc3ccccc3C2)c1` (stereo unspecified), the inhibition in experiment [1] amounted to 16.8%; in experiment [2], 17.4%; in experiment [3] it was 11%.
On to `N#Cc1cc(C(=O)c2cc(Br)ccc2O)cn(C2CCCCC2)c1=O`, for which the inhibition is 0.39% in experiment [1], 1.1% in experiment [2] and 3.8% in experiment [3].
Taken in the same sequence, the figures for `Cn1c(=O)c2nc(-c3ccc(Cl)cc3)nnc2n(CCCC#N)c1=O` were 7.35%, 7.41% and 6.19%.
Taken in the same sequence, the figures for `N#Cc1ccc(N2CCN(Cc3cccc(-c4cccc(-c5nc6cc(C(F)(F)F)ccc6[nH]5)c4)c3)CC2)nc1` were 0.03%, 0.73% and -2.37%.
The corresponding values for `CS(=O)(=O)Cc1ccc(Nc2nccc(-c3c(-c4cccc(C(=O)Nc5c(F)cccc5F)c4)nn4ccccc34)n2)cc1` are 21.4%, 10.2% and 2.15%.
As to `Cc1[nH]c(C)c(-c2ccc(Oc3ccc(Cl)cc3)cc2)c(=O)c1C`, the results for the inhibition in experiment [1], in experiment [2] and in experiment [3] were 11.4%, 30.5% and 1.29%, respectively.
For the molecule `CCc1c(CCNCCCCCCNCCc2ccc([N+](=O)[O-])cc2)ccc(OC)c1OC`, the inhibition in experiment [1] worked out at 12.1%; in experiment [2], 10.1%; in experiment [3] it was 12.9%.
`Brc1ccc(Nc2nc(NCC3CCCO3)c3ccccc3n2)cc1` (stereo unspecified): the inhibition in experiment [1] came to 24.2%; in experiment [2], 22.3%; in experiment [3] it was 8.12%.
As for `CC(=NO)C1=C(O)C(c2ccccc2)N(c2ccccc2)C1=O` (stereo unspecified), the inhibition in experiment [1] amounted to 1.86%; in experiment [2], 2.06%; in experiment [3], 1.72%.
Taken in the same sequence, the figures for `COc1ccc(OC)c(CC2c3ccc(Br)c(O)c3CCN2C)c1` (stereo unspecified) were 1.36%, 1.41% and 2.33%.
The corresponding values for `c1ccc(COc2ccc(Cn3ccc(-c4ccc(-n5ccnc5)cc4)n3)cc2)cc1.c1ccc(COc2ccc(Cn3nccc3-c3ccc(-n4ccnc4)cc3)cc2)cc1` are 0.24%, 1.54% and 1.48%.
The corresponding values for `COc1ccc(NC(=O)[C@H](CC(C)C)Nc2cc(C)nc(NCCc3ccccc3OC)n2)cc1` are 1.28%, 2.79% and 0.24%.
On to `O=C(C1CCN(c2nnnn2-c2ccccc2)CC1)N1CCc2ccccc2C1`, for which the inhibition in experiment [1] was found to be 13%; in experiment [2], 15.6%; in experiment [3], 14.1%.
Consider `COc1ccc(CCNCCCCCCNCCc2ccc(Cl)c(Cl)c2)cc1OC`, for which the inhibition came to 4.21% in experiment [1], 3.9% in experiment [2] and 3.76% in experiment [3].
Taken in the same sequence, the figures for `COc1ccc(S(=O)(=O)NC2CCN(CCNC(=O)Nc3cc(C)nc4ccccc34)C2)cc1` (stereo unspecified) were -0.6%, -0.21% and -0.75%.
As to `N=C(NCCCCCCCCNC(=N)Nc1ccc(Cl)cc1)Nc1ccc(Cl)cc1`, the inhibition in experiment [1] was 5.92%; in experiment [2], 0.99%; in experiment [3], 8.78%.
The corresponding values for `NC(=O)c1cccc(Nc2nccc(Nc3ccc(Oc4cccc5ccccc45)cc3)n2)c1` are 7.84%, 7.66% and 1.31%.
Taken in the same sequence, the figures for `CN1CCC(OC(=O)c2cc3cc(-c4ccccc4)ccc3n2S(=O)(=O)c2ccccc2)CC1` were 1.64%, 0.71% and 3.61%.
In the case of `O=C(O)CCc1ccc(-c2c[nH]c3ncc(-c4ccc5ncccc5c4)cc23)cc1`, the inhibition was 10.2% in experiment [1], 8.63% in experiment [2] and 5.55% in experiment [3].
The corresponding values for `COc1cc2c(cc1S(=O)(=O)c1ccc(NC(=O)c3ccc4ccccc4c3)cc1)CCN(C)CC2` are 1.64%, 0.19% and -0.44%.
On to `O=C(Nc1ccc(C(F)(F)F)cc1)c1cc(Br)cnc1NCCCn1ccnc1`, for which the inhibition in experiment [1] is -0.53%; in experiment [2], -4.7%; in experiment [3] it was -3.55%.
The corresponding values for `CCc1cc2c(=O)c(-c3nc(C)cs3)c([C@H](N)Cc3ccc(O)cc3)oc2cc1O` are 2.9%, 2.34% and 7.8%.
